# D1 antagonist = antagonists of human D1 dopamine receptor | activity change, negative = inhibition, % at 10 µM | 360,000 compounds, 3.2% hits | HEK293 TREx D1 cells, calcium flux, dopamine EC80; hits give low values; in the data active = activity change below about -30%; also: % is scaled to controls: 0 for no effect and ±100 for the full control effect
#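 Compound effects on dopamine-evoked calcium signalling were measured in tetracycline-induced HEK293 Trex D1 cells. Dopamine at EC80 followed a 180 s compound pre-read, and fluorescence was tracked kinetically for 180 s more.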
# D1 potentiator = enhances dopamine response at the human D1 receptor; P21728; HEK293 TREx D1 cells, calcium flux, dopamine EC20 potentiation; potentiation, % at 10 µM; 360,000 compounds, 0.036% hits; AID 504651; in the data active = potentiation above about 30%; also: 0% is about no effect
# D1 ag = human D1 receptor agonism | activation, % at 2 µM | 360,000 compounds, 1% hits | AID 504660 | P21728 | HEK293 T-REx D1 cells, calcium flux, agonist mode; also: 0% is about no effect
#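 Tetracycline-induced HEK293 TREx D1 cells, force-coupled to calcium signalling, were dye-loaded with a no-wash calcium kit. Compound was pin-added after a 10 s baseline. Fluorescence was read kinetically at 1 cycle/s for 180 s, with calcium rises flagged as agonism.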
# TRHR ag = TRH receptor (human) agonism; P34981; TRHR cells, calcium flux fluo-8, FDSS agonist mode; activation, % at 2 µM; 360,000 compounds, 0.18% hits; AID 493084; also: 0% is about no effect
# Target sequence (P34981 whole entry, looked up): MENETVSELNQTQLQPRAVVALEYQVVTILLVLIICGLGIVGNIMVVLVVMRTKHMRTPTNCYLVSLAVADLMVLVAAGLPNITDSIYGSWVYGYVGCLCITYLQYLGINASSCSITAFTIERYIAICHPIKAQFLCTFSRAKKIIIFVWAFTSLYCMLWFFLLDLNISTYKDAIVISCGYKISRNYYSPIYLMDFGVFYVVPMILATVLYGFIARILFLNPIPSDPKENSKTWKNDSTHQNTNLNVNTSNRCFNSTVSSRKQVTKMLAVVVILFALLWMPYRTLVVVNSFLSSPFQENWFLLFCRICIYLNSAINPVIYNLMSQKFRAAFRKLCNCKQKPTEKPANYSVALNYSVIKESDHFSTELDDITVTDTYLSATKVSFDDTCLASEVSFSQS
#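 Agonist-mode FDSS calcium read (Ex 480/Em 530, 1 s cycles) in 1536-well TRHR cells with fluo-8 dye, after 10-cycle baseline and 23 nL compound addition; TRH at EC20 (10 nM final) added afterwards for the enhancer phase.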
# TRHR enhancer = TRH receptor (human) allosteric enhancement; enhancement, % at 2 µM; TRHR cells, fluo-8 calcium fluorescence, EC20 TRH enhancement; P34981; AID 493056; 360,000 compounds, 0.66% hits; in the data active = enhancement above about 30%; also: 0% is about no effect
#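 Enhancer read-out: after compound pinning and an initial kinetic agonist-mode read, an EC20 of TRH (10 nM final) was injected and fluo-8 calcium signal (Ex 480/Em 530) followed at 1 s/cycle for 100 cycles in TRHR-expressing cells.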
# Numbers without * were called inactive; ! = repeats disagree. An excerpt weighted towards active compounds, which were near 4.6% of everything screened. Rule as the data show it, unless noted: active = activation above about 30%; inactive = the rest.
SMILES,D1 antagonist,D1 potentiator,D1 ag,TRHR ag,TRHR enhancer
Cc1ccc(C2c3[nH]c4ccccc4c3CCN2C(=O)CCc2ccccc2)cc1 (stereo not drawn),0,-2,0,1,8
N#Cc1cccc(NC(=O)c2ccccc2C(=O)O)c1,0,-2,3,1,-1
COCc1cc(C)nc2c1C(=O)NC(c1ccc(F)cc1)N2Cc1ccccc1 (stereo not drawn),16,1,10,0,-5
CCOC(=O)N1CCC(N(CCCOC)C(=O)Nc2cccc(OC)c2)CC1,-31*,1,2,0,-3
CCc1c(C)sc(NC(=O)c2cc3nc(-c4ccc(OC)cc4)cc(C(F)(F)F)n3n2)c1C(=O)OC,-18,1,0,1,8
CCC1(c2ccc(F)cc2)NC(=O)N(CC(=O)N(CCC#N)c2ccccc2)C1=O (stereo not drawn),13,-3,12,0,31*
Cc1ccc(N2C(=O)c3oc4cc(C)c(C)cc4c(=O)c3C2c2cccc(O)c2)nc1 (stereo not drawn),-2,1,3,0,2
CCOC(=O)c1cccc(NC(=O)/C=C/c2ccc([N+](=O)[O-])cc2)c1,-44*,-4,6,0,-4
O=C(CN1CCN(c2nc(-c3ccccc3)cs2)CC1)Nc1ccc2c(c1)OCO2,-32*,-9,2,0,-3
CC(=O)Nc1cc2ccccc2oc1=O,15,1,-1,0,-6
COc1ccccc1CNC(=O)CC(C)C,-32*,-7,4,1,3
Cc1c(O)c(S(=O)c2ccccc2)c(=O)n(-c2ccccc2)c1-c1ccccc1 (stereo not drawn),1,-2,4,1,32*
Cc1c(C(=O)NCc2ccc(Cl)cc2)sc2nc3n(c(=O)c12)CCCC3,3,2,3,1,19
CCN1C(=O)/C(=C/c2cnn(C)c2C)SC1=S,-32*,4,2,1,-5
COc1ccc(CN(C(=O)c2nsc(Cl)c2Cl)C(C(=O)NC2CCCC2)c2ccc(C)cc2)cc1 (stereo not drawn),-10,-12,6,0,37*
COc1ccc(C(CNC(=O)c2cccc(NS(=O)(=O)c3ccccc3)c2)N(C)C)cc1 (stereo not drawn),-8,-7,3,0,-2
COC(=O)c1scc(S(=O)(=O)c2ccccc2)c1N,5,1,5,0,6
NC(=O)CS(=O)(=O)c1nc2ccccc2n1Cc1ccccn1,-38*,-3,1,0,-1
O=C(Cc1cccc2ccccc12)Nc1c(F)cccc1F,-36*,-5,1,-2,4
COc1ccccc1Cn1c(CNS(=O)(=O)c2cccc([N+](=O)[O-])c2)nc2cccnc21,-12,2,2,-1,2
CC1(C)Cc2cccc(OCC(=O)N3CCN(c4ccccc4F)CC3)c2O1,-69*,-4,4,0,7
CCOc1cc(/C=N/NC(=O)CSc2nncn2C)ccc1OC(=O)c1ccc(Cl)cc1,-55*,-5,-1,-1,30*
Cc1ccc(S(=O)(=O)NCc2csc(C)n2)cc1,1,3,0,0,-6
N#CC(C#N)=C(Nc1ccc(F)cc1)SCc1cccc(Br)c1,-42*,-10,30,3,-5
O=c1oc2cc(O)ccc2cc1S(=O)(=O)c1ccccc1,20,7,0,-1,5
SMILES,D1 antagonist,D1 potentiator,D1 ag,TRHR ag,TRHR enhancer
CC(Sc1nc(=O)cc(N)n1CCc1ccccc1)C(=O)Nc1ccccc1C#N (stereo not drawn),2,-3,-1,0,1
CCN(CC)c1ccc(/C=C/c2cc(-c3ccccc3)c3ccccc3n2)cc1,-57*,17,325*,89*,28
COc1ccc(Cl)cc1S(=O)(=O)NCc1ccc2c(c1)CCN2C(=O)c1cccc(C)c1,-1,-3,2,0,4
O=C(Nc1ccon1)c1cc(-c2ccccc2)nc2ccccc12,-32*,-7,0,1,-6
COC(=O)c1ccc(CSc2c(C(C)C)cnc3c2c(=O)n(C)c(=O)n3C)cc1,-7,1,1,0,2
COc1ccc(Oc2c(O)c3ccccc3n(C)c2=O)cc1,-45*,-2,2,0,6
COc1cc(OC)cc(C(=O)NC2CC3CCC(C2)N3Cc2ccco2)c1 (stereo not drawn),-35*,-11,0,0,-3
COC(=O)c1ccc(-c2noc(CN(C)CCC3CCCCO3)n2)cc1 (stereo not drawn),-61*,-7,4,1,-8
Cc1c(C(=O)Nc2ccc(F)cc2F)nnn1-c1ccccc1Br,-2,1,-1,0,3
CN(CC(=O)Nc1ccc(Cl)cc1)C(=O)c1cccc(S(=O)(=O)NCc2ccccc2)c1,-9,6,2,0,0
Cc1cccc(Nc2ncnc(N)n2)c1,-33*,-6,2,2,-2
CCOc1ccc(CNC(=O)C2Cc3cc(S(=O)(=O)N4CCCCCC4)ccc3N2C(C)=O)cc1 (stereo not drawn),5,0,0,-1,-5
COCCN(Cc1nc2ccccc2c(=O)[nH]1)C(=O)COc1c(C)cc(Cl)cc1C,10,2,2,0,3
COc1cccc(CNC(=O)c2ccc(Cl)c(S(=O)(=O)N3CCOCC3)c2)c1,-34*,-11,2,-1,-7
Cc1csc(N/N=C/c2ccc([N+](=O)[O-])cc2)n1,-35*,-1,7,2,-2
CCN(CC)CCN1C(=O)C(=O)/C(=C(/O)c2ccc(OC)cc2)C1c1ccco1 (stereo not drawn),-34*,0,2,0,-5
CCOC(=O)Cn1cnc2c(cnn2-c2ccccc2)c1=O,-1,-6,0,0,-6
Cc1cc(C)c(NC(=O)C2CCCN2CCO)c(C)c1 (stereo not drawn),13,-2,1,2,-2
O=C(Nc1ccc(Cl)cc1)c1ccc(-n2cccn2)c([N+](=O)[O-])c1,-32*,-3,19,0,-5
COc1ccc2cc(-c3nc4ccc(C(=O)O)cc4[nH]3)c(=O)oc2c1,7,-1,2,1,-3
Cc1cc(=O)[nH]c2nnc(SCC(=O)N3CC(C)OC(C)C3)n12 (stereo not drawn),33,-4,3,0,-1
CCCCCNC(=O)c1ccc2c(=O)n(CCc3ccccc3)c(=O)[nH]c2c1,8,-1,1,0,4
CCOc1ccc(N(C(C)C(=O)NN=C2CCCCCCC2)S(C)(=O)=O)cc1 (stereo not drawn),-33*,-8,0,-1,6
